Test results published in PubChem BioAssay (NCI).
The panel holds about 83,000 compounds, 20% with a hit somewhere; the sample as a whole holds those more often.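 The endpoint reported here, percent growth, reads 100 for growth as untreated, 0 for no net growth and -100 for all cells dead.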 A number with no mark means an inactive call. Activity calls are given as the source filed them. How the source made its calls: active means growth percent below 10; inactive means the rest.

Test system: SF-539 CNS
Experiment: NCI-60 one-dose screen, 48 h (100 = growth as untreated, 0 = no growth, -100 = all killed)
Settings: 10 µM unless noted

SMILES	growth
Cc1nc2sc(C(=O)Nc3cccc(Cl)c3C)c(N)c2cc1C(=O)/C=C/c1ccccc1	-25.5% (active)
CN1CCN(Cc2ccc(NC(=O)c3cncc(C#Cc4cnc(N)cc4C#N)c3)cc2C(F)(F)F)CC1	-12% (active)
c1cc(OCCN2CCCC2)ccc1CNc1ccc2nc(CCC3CCCCC3)[nH]c2c1	-72.4% (active)
CCN(CC)CCOc1ccc2c(-c3ccccc3)c(-c3ccc(OC)cc3)c(=O)oc2c1	58.7%
O=C1/C(=C/c2c[nH]c(=O)[nH]c2=O)SC(=S)N1Cc1ccccc1	96.9%
CCN(CC)CCCNc1cc(OC)c(OC)c2cccnc12	55.7%
COc1cc(Cc2cc(OC)c(O)c(OC)c2)cc(OC)c1O	101%
CSc1ccc(N2C(=N)C(=S)N(c3ccc(C)cc3)C2=O)cc1	92.8%
CCOC(=O)/C(=C(/C)NCC(C)C)c1cc(O)c(O)c2c(C)cc(=O)[nH]c12	35.7%
C/C(=C(\c1ccc(OCCN2CCCCCC2)cc1)c1ccc(OC(=O)c2ccccc2)cc1)c1ccc(Cl)cc1	58.5%
COCCn1cc(-c2csc(-c3c[nH]c4ccc(F)cc34)n2)c2cccnc21	46.8%
Cc1ccc2cnc(N)c(C#Cc3cc(C(=O)Nc4ccc(CN5CCN(C)CC5)c(C(F)(F)F)c4)cnc3C)c2c1	-85.9% (active)
O=C(NNc1nc2cc(F)ccc2n2c(CN3CCOCC3)ccc12)c1ccccc1	4.33% (active)
COc1ccc(-c2nc(SCC(=O)Nc3nc4ccc(C)cc4s3)[nH]c(=O)c2C#N)cc1OC	92.9%
CCOC(=O)c1ccc[nH]1	91.9%
COc1cc(Cc2cc(-c3ccccc3)nn(Cc3ccccc3)c2=O)cc(OC)c1OC	70%
O=C(Nc1ccc(Nc2ccncc2)cc1)c1ccc(Nc2ccnc3ccc([N+](=O)[O-])cc23)cc1	85.5%
C[C@H]1[C@H](C)CC[C@]2(C(=O)NCCNCCN)CC[C@]3(C)C(=CC[C@@H]4[C@@]5(C)CCC(=O)C(C)(C)[C@@H]5CC[C@]43C)[C@H]12	-28.3% (active)
COc1ccc(C/C(C)=C(\c2ccc(Cl)cc2)c2ccc(OCCN3CCCC3)cc2)cc1	88%
CCOc1ccc(NC(=O)Nc2ccc(OCC)cc2)cc1	97.2%

SMILES	growth
Cc1ccc(NC(=O)c2cc3ccccc3cc2O)c(C)c1	78.7%
COC(=O)c1c2c(c[n+]([O-])c1C)C(=O)C=C(NCc1ccccc1)C2=O	-99% (active)
C=C1C(=O)O[C@H]2[C@H]1CC/C(CNC(=O)Cc1c[nH]c3ccccc13)=C\CC[C@@]1(C)O[C@@H]21	-27.1% (active)
C#CCOc1ccc2nc(CCl)c(Cl)c(Nc3cccc(C(F)(F)F)c3)c2c1	104%
O=C1/C(=C/c2cccc(Br)c2)COc2ccc(O)cc21	69.3%
CCN(CC)CCOc1ccc(/C(=C(\C)Cc2ccc(OC)cc2)c2ccc(OC(=O)NCc3ccccc3)cc2)cc1	65.6%
O=C(CCCCCCCC(=O)N1CCCCC1)N1CCCCC1	103%
Cc1ccc(-c2nc(SCC(=O)N3CCN(c4cc5c(cc4F)c(=O)c(C(=O)O)cn5C4CC4)CC3)nc(Cl)c2C#N)cc1	100%
CSc1ccc2c3c(n(C[C@H](O)CO)c(=O)c2c1)-c1ccccc1C3=O	10.3%
Cc1cn(C)cn1	110%
C#Cc1cccc(Nc2ncnc3cc(NC(=O)CCl)ccc23)c1	-90.9% (active)
O=S(=O)(NCCNc1nccc(-c2c(-c3ccc(F)c(O)c3)nc3sccn23)n1)c1ccc(Cl)cc1	43%
COc1ccc(C(O)c2cc3c(N)c(C(=O)Nc4cccc5ccccc45)sc3nc2C)cc1 (stereo not given)	4.62% (active)
O=C(Nc1cc(Cl)ccc1O)c1ccccc1Nc1ccnc(C(F)(F)F)c1	14.5%
COc1ccc(/C=C2\c3cc(OC)c(OC)c(OC)c3CC[C@@H]2O)cc1F	1.44% (active)
CCN(CC)C(=O)C1=C(C)NC(=O)NC1c1ccc2c(c1)OCO2 (stereo not given)	96.2%
COc1ccc(C=Nc2c(C(=O)Nc3cccc(Cl)c3C)sc3nc(C)c(C(=O)/C=C/c4ccc(OC)cc4)cc23)cc1	-30.6% (active)
CC(C)(C)c1ccc(S(=O)(=O)Oc2ccc(-c3sc4cc(OS(=O)(=O)c5ccc(C(C)(C)C)cc5)ccc4c3C(=O)c3ccc(OCCN4CCCCC4)cc3)cc2)cc1	96.8%
COc1cc(/C=C/c2cc(/C=C/c3ccc(O)c(OC)c3)n(C(=O)Nc3ccc(Cl)cc3)n2)ccc1O	0.163% (active)
O=c1cc(CP(=O)(O)O)c2cc(O)c(-c3ccccc3)cc2o1	104%

Test system: UACC-257 melanoma
Experiment: as above
Settings: 10 µM unless noted

SMILES	growth
Cc1nc2sc(C(=O)Nc3cccc(Cl)c3C)c(N)c2cc1C(=O)/C=C/c1ccccc1	64.2%
CN1CCN(Cc2ccc(NC(=O)c3cncc(C#Cc4cnc(N)cc4C#N)c3)cc2C(F)(F)F)CC1	3.84% (active)
c1cc(OCCN2CCCC2)ccc1CNc1ccc2nc(CCC3CCCCC3)[nH]c2c1	-77.8% (active)
CCN(CC)CCOc1ccc2c(-c3ccccc3)c(-c3ccc(OC)cc3)c(=O)oc2c1	18.1%
O=C1/C(=C/c2c[nH]c(=O)[nH]c2=O)SC(=S)N1Cc1ccccc1	104%
CCN(CC)CCCNc1cc(OC)c(OC)c2cccnc12	67%
COc1cc(Cc2cc(OC)c(O)c(OC)c2)cc(OC)c1O	89.3%
CSc1ccc(N2C(=N)C(=S)N(c3ccc(C)cc3)C2=O)cc1	99.7%
CCOC(=O)/C(=C(/C)NCC(C)C)c1cc(O)c(O)c2c(C)cc(=O)[nH]c12	83.5%
C/C(=C(\c1ccc(OCCN2CCCCCC2)cc1)c1ccc(OC(=O)c2ccccc2)cc1)c1ccc(Cl)cc1	-7.06% (active)
COCCn1cc(-c2csc(-c3c[nH]c4ccc(F)cc34)n2)c2cccnc21	36.5%
Cc1ccc2cnc(N)c(C#Cc3cc(C(=O)Nc4ccc(CN5CCN(C)CC5)c(C(F)(F)F)c4)cnc3C)c2c1	31.9%
O=C(NNc1nc2cc(F)ccc2n2c(CN3CCOCC3)ccc12)c1ccccc1	-6.53% (active)
COc1ccc(-c2nc(SCC(=O)Nc3nc4ccc(C)cc4s3)[nH]c(=O)c2C#N)cc1OC	103%
CCOC(=O)c1ccc[nH]1	90.8%
COc1cc(Cc2cc(-c3ccccc3)nn(Cc3ccccc3)c2=O)cc(OC)c1OC	32%
O=C(Nc1ccc(Nc2ccncc2)cc1)c1ccc(Nc2ccnc3ccc([N+](=O)[O-])cc23)cc1	101%
C[C@H]1[C@H](C)CC[C@]2(C(=O)NCCNCCN)CC[C@]3(C)C(=CC[C@@H]4[C@@]5(C)CCC(=O)C(C)(C)[C@@H]5CC[C@]43C)[C@H]12	88.7%
COc1ccc(C/C(C)=C(\c2ccc(Cl)cc2)c2ccc(OCCN3CCCC3)cc2)cc1	93.5%
CCOc1ccc(NC(=O)Nc2ccc(OCC)cc2)cc1	113%

SMILES	growth
Cc1ccc(NC(=O)c2cc3ccccc3cc2O)c(C)c1	86.3%
COC(=O)c1c2c(c[n+]([O-])c1C)C(=O)C=C(NCc1ccccc1)C2=O	-92.2% (active)
C=C1C(=O)O[C@H]2[C@H]1CC/C(CNC(=O)Cc1c[nH]c3ccccc13)=C\CC[C@@]1(C)O[C@@H]21	5.96% (active)
C#CCOc1ccc2nc(CCl)c(Cl)c(Nc3cccc(C(F)(F)F)c3)c2c1	93.7%
O=C1/C(=C/c2cccc(Br)c2)COc2ccc(O)cc21	99.9%
CCN(CC)CCOc1ccc(/C(=C(\C)Cc2ccc(OC)cc2)c2ccc(OC(=O)NCc3ccccc3)cc2)cc1	38.2%
O=C(CCCCCCCC(=O)N1CCCCC1)N1CCCCC1	89.3%
Cc1ccc(-c2nc(SCC(=O)N3CCN(c4cc5c(cc4F)c(=O)c(C(=O)O)cn5C4CC4)CC3)nc(Cl)c2C#N)cc1	99.3%
CSc1ccc2c3c(n(C[C@H](O)CO)c(=O)c2c1)-c1ccccc1C3=O	85.5%
Cc1cn(C)cn1	90.2%
C#Cc1cccc(Nc2ncnc3cc(NC(=O)CCl)ccc23)c1	-7% (active)
O=S(=O)(NCCNc1nccc(-c2c(-c3ccc(F)c(O)c3)nc3sccn23)n1)c1ccc(Cl)cc1	32.9%
COc1ccc(C(O)c2cc3c(N)c(C(=O)Nc4cccc5ccccc45)sc3nc2C)cc1 (stereo not given)	35.3%
O=C(Nc1cc(Cl)ccc1O)c1ccccc1Nc1ccnc(C(F)(F)F)c1	26.8%
COc1ccc(/C=C2\c3cc(OC)c(OC)c(OC)c3CC[C@@H]2O)cc1F	39%
CCN(CC)C(=O)C1=C(C)NC(=O)NC1c1ccc2c(c1)OCO2 (stereo not given)	103%
COc1ccc(C=Nc2c(C(=O)Nc3cccc(Cl)c3C)sc3nc(C)c(C(=O)/C=C/c4ccc(OC)cc4)cc23)cc1	55.6%
CC(C)(C)c1ccc(S(=O)(=O)Oc2ccc(-c3sc4cc(OS(=O)(=O)c5ccc(C(C)(C)C)cc5)ccc4c3C(=O)c3ccc(OCCN4CCCCC4)cc3)cc2)cc1	106%
COc1cc(/C=C/c2cc(/C=C/c3ccc(O)c(OC)c3)n(C(=O)Nc3ccc(Cl)cc3)n2)ccc1O	3.11% (active)
O=c1cc(CP(=O)(O)O)c2cc(O)c(-c3ccccc3)cc2o1	101%
